Screening data as filed in PubChem.
This is one part of a sample in which hits are shown more often than they occur.
miR-122 inh – raises miR-122 sensor activity in Huh7 cells. 0.14% of 340,000 active. Huh7 psiCHECK-miR122 Renilla luciferase sensor, 48 h. activation, % at 12.5 µM;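 active = mean activation of 30% or more, with every replicate also reaching 30%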;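 note: higher luciferase signal means stronger suppression of miR-122 activity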
Of the large screens only hits and unclear results are named; the others gave an inactive call.

O=S(=O)(Nc1ccc(S(=O)(=O)N2CCCC2)cc1)c1ccccc1Br	none
C[C@@H]1CN([C@H](C)CO)C(=O)c2cc(/C=C/c3ccccc3)cnc2O[C@@H]1CN(C)C(=O)c1cccc(F)c1	none
CN(C)CCCNC(=O)C[C@@H]1CC[C@H]2[C@H](COc3ccc(NC(=O)c4cccc(F)c4)cc3C(=O)N2C)O1	miR-122 inh 41.7
C[C@@H]1CN([C@H](C)CO)S(=O)(=O)c2ccc(Br)cc2O[C@@H]1CN(C)C(=O)CC1CC1	none
C[C@H](CO)N1C[C@H](C)[C@H](CN(C)C(=O)C2CCC2)Oc2ncc(C#CC3CCCC3)cc2C1=O	none
CO[C@H]1CN(C)C(=O)c2cc(NC(=O)Nc3ccccc3)ccc2OC[C@@H](C)NC[C@H]1C	none
CO[C@@H]1CN(C)C(=O)c2cc(NC(=O)c3ccc(F)cc3)ccc2OC[C@@H](C)N(C)C[C@@H]1C	none
COc1ccc(-c2ccc3c(c2)O[C@@H](CN(C)C(=O)c2ccccc2F)[C@H](C)CN([C@@H](C)CO)S3(=O)=O)cc1	none
CCCN1C[C@H](C)[C@H](OC)CN(C)C(=O)c2ccc(NC(=O)COC)cc2OC[C@@H]1C	none
Cc1cc(S(=O)(=O)Nc2cc(C)c(O)c(C)c2)c(C)s1	none
CO[C@@H]1CN(C)C(=O)c2cc(NC(=O)c3ccc(F)cc3)ccc2OC[C@H](C)N(C)C[C@@H]1C	none
CCc1ccc(NC(=O)CN2CCc3ccccc3C2)cc1	none
CC(C)NC(=O)N(C)C[C@@H]1Oc2ncc(C3=CCCCC3)cc2C(=O)N([C@@H](C)CO)C[C@@H]1C	none
C[C@H](CO)N1C[C@H](C)[C@H](CN(C)C(=O)Nc2ccccc2F)Oc2ncc(/C=C/c3ccccc3)cc2C1=O	none
CC(C)N1C(=O)CC(Nc2ccc(N3CCOCC3)cc2)C1=O (stereo not drawn)	none
N#CC1c2ccccc2-c2ccccc2N1C(=O)c1ccccc1 (stereo not drawn)	none
CN(C[C@H]1N[C@@H](CO)[C@H]1c1ccc(-c2ccccc2)cc1)C(=O)C1CCC1	miR-122 inh 42.3
C[C@H](CO)N1C[C@H](C)[C@H](CN(C)Cc2ccc(Cl)c(Cl)c2)Oc2c(NC(=O)Nc3ccc4c(c3)OCO4)cccc2C1=O	none
C[C@H]1CN([C@@H](C)CO)C(=O)c2cc(C#Cc3ccccn3)cnc2O[C@@H]1CN(C)Cc1cncnc1	none
COc1ccc(C#Cc2ccc3c(c2)O[C@@H](CN(C)C)[C@H](C)CN([C@H](C)CO)S3(=O)=O)cc1	none
C[C@@H]1CN([C@H](C)CO)C(=O)c2cc(-c3ccc(C(=O)N(C)C)cc3)cnc2O[C@H]1CN(C)C(=O)c1cccnc1	none
COCC(=O)Nc1ccc2c(c1)OC[C@H](C)N(C(C)=O)C[C@@H](C)[C@@H](OC)CN(C)C2=O	none
CO[C@@H]1CN(C)C(=O)c2cc(NC(=O)Cc3ccccc3)ccc2OC[C@@H](C)N(CCc2ccccc2)C[C@H]1C	none
Cc1ccc(S(=O)(=O)N(C)C[C@H]2Oc3cc(-c4cccc(F)c4)ccc3S(=O)(=O)N([C@@H](C)CO)C[C@H]2C)cc1	none
C[C@H]1CN([C@@H](C)CO)C(=O)c2cc(C#CC3(O)CCCC3)cnc2O[C@@H]1CN(C)C(=O)CN(C)C	none
C[C@H](CO)N1C[C@H](C)[C@@H](CN(C)C(=O)c2cccnc2)Oc2ncc(-c3ccc(F)cc3)cc2C1=O	none
CCN(C[C@H]1[C@H](c2ccccc2)[C@@H](CO)N1C(=O)COC)S(C)(=O)=O	none
C[C@@H]1CN([C@@H](C)CO)C(=O)Cc2cc(NC(=O)Cn3cnnn3)ccc2O[C@H]1CN(C)Cc1ccc(C(F)(F)F)cc1	none
CCCN(C)C[C@@H]1Oc2cc(C#Cc3ccccc3F)ccc2S(=O)(=O)N([C@H](C)CO)C[C@@H]1C	none
CCCNC(=O)N(C)C[C@@H]1Oc2ncc(C#C[C@H](C)O)cc2C(=O)N([C@H](C)CO)C[C@@H]1C	none
C[C@@H]1CN([C@@H](C)CO)C(=O)c2cc(-c3ccccc3F)cnc2O[C@H]1CN(C)C(=O)NC1CCCCC1	none
C[C@H]1CN([C@@H](C)CO)C(=O)c2cc(-c3ccncc3)cnc2O[C@H]1CN(C)C(=O)C1CCOCC1	none
CNC[C@H]1Oc2cc(C#CC(C)C)ccc2S(=O)(=O)N([C@H](C)CO)C[C@@H]1C	none
COc1ccccc1N1CCN(C(=O)CSc2nnc(NC(=O)C3CCC3)s2)CC1	none
C[C@H]1CN([C@@H](C)CO)C(=O)c2cc(C#CC3(O)CCCC3)cnc2O[C@H]1CN(C)Cc1ccncc1	none
OC(c1ccc(Cl)c(F)c1)c1ncc(-c2cccc(F)c2)[nH]1 (stereo not drawn)	none
Cc1ccc(NC(=O)NNC(=O)Cn2nc(-c3ccccc3)c(-c3ccccc3)c(C#N)c2=O)cc1	none
COCC(=O)N1[C@H](CO)[C@H]2c3ccccc3N(C(=O)C3CC3)C[C@H]21	miR-122 inh 41.7
COc1cc(C(=O)Nc2ccc(S(=O)(=O)N3CCCCC3C)cc2)cc(OC)c1OC (stereo not drawn)	miR-122 inh 46
Clc1ccc(CNc2nc(N3CCOCC3)nc(N3CCOCC3)n2)cc1	none
Nc1ccc(Oc2ccc(Br)cc2)cc1	miR-122 inh 35.3
COc1cccc(-c2cnc3c(c2)C(=O)N([C@H](C)CO)C[C@H](C)[C@@H](CN(C)Cc2cccnc2)O3)c1	none
CN(Cc1ccccc1)S(=O)(=O)c1ccc(NC(=S)NC(=O)C2CCCC2)cc1	none
C[C@@H]1CN([C@@H](C)CO)S(=O)(=O)c2ccc(/C=C/c3ccccc3)cc2O[C@H]1CN(C)C(=O)c1cccnc1	none
C[C@@H]1CN([C@@H](C)CO)C(=O)c2cc(NC(=O)Nc3cccc4ccccc34)ccc2O[C@@H](C)CCCCO[C@@H]1CN(C)CC1CCCCC1	miR-122 inh 34
C[C@@H]1CN([C@@H](C)CO)S(=O)(=O)c2ccc(C#Cc3ccncc3)cc2O[C@@H]1CN(C)C(=O)c1ccncc1	none
COCC(=O)N(C)C[C@H]1Oc2cc(Br)ccc2S(=O)(=O)N([C@H](C)CO)C[C@@H]1C	none
C=CCN(CC=C)S(=O)(=O)c1ccc2nc(NC(=O)C(C)C)sc2c1	none
O=C(Nc1ccc(S(=O)(=O)NCc2ccccc2)cc1)Nc1ccc2c(c1)OCO2	none
C[C@@H]1CN([C@H](C)CO)C(=O)c2cc(/C=C/c3ccccc3)cnc2O[C@@H]1CN(C)C(=O)Cc1ccccn1	none
COc1ccc(S(=O)(=O)Nc2ccc3c(c2)CC(=O)N([C@@H](C)CO)C[C@@H](C)[C@H](CN(C)CC2CC2)O3)cc1	none
CCCC(=O)Nc1ccc2c(c1)C(=O)N(C)C[C@@H](OC)[C@@H](C)CN[C@H](C)CO2	none
Cc1ccc(S(=O)(=O)c2ccc([N+](=O)[O-])cn2)cc1	miR-122 inh 32.8
C[C@H]1CN([C@@H](C)CO)S(=O)(=O)c2ccc(C#CCC3CCCC3)cc2O[C@H]1CN(C)C(=O)CN(C)C	none
CN(C)CCNc1ncnc2c1sc1nc(-c3ccccc3)c3c(c12)CCCC3	miR-122 inh 35
COc1ccccc1-c1cnc2c(c1)C(=O)N([C@H](C)CO)C[C@@H](C)[C@@H](CN(C)C(=O)c1ccccc1)O2	none
O=C(OCn1ncc(Cl)c(Cl)c1=O)c1ccccc1Cl	miR-122 inh 61.2
C[C@@H]1CN([C@H](C)CO)C(=O)c2cc(C3=CCCCC3)cnc2O[C@H]1CN(C)C(=O)Cc1ccccc1	none
